Source: PubChem BioAssay (National Center for Advancing Translational Sciences (NCATS))
ELG1 DNA repair: ELG1-dependent DNA repair inhibition; HEK293T ELG1-luciferase reporter, luminescence, 16 h; DNA damage induced by 5-fluorouridine; actives 2.3% (n = 330,000); Potency, µM (highest dose often 46.1 µM), for the others: at the highest dose activity change, negative = inhibition, hits mostly inhibitors; note: % is set by controls: 0 for no effect and ±100 for the full control effect; nearly all actives have a fitted effect of over 55% in size
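Step one: seed 2,000 cells per well. Step two: pin-transfer compound or DMSO alongside 5-fluorouridine. Step three: incubate 16 hr, 37 °C, 5% CO2. Step four: add ONE-Glo, wait 30 min, read luminescence.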
FLuc modulator: inhibits or activates purified firefly luciferase, miR-21 counter-screen; purified FLuc, Km substrates, luminescence inhibition; P08659; AID 588342; actives 6.9% (n = 360,000); Potency, µM (series often up to 57.5 µM), inactives show at the top dose activity change, negative = inhibition, actives largely listed as inhibitors;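 note: plate controls were vehicle for no effect and reference inhibitor for full effect; nearly all actives have a fitted effect of over 55% in size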
Target sequence (P08659 whole entry, looked up): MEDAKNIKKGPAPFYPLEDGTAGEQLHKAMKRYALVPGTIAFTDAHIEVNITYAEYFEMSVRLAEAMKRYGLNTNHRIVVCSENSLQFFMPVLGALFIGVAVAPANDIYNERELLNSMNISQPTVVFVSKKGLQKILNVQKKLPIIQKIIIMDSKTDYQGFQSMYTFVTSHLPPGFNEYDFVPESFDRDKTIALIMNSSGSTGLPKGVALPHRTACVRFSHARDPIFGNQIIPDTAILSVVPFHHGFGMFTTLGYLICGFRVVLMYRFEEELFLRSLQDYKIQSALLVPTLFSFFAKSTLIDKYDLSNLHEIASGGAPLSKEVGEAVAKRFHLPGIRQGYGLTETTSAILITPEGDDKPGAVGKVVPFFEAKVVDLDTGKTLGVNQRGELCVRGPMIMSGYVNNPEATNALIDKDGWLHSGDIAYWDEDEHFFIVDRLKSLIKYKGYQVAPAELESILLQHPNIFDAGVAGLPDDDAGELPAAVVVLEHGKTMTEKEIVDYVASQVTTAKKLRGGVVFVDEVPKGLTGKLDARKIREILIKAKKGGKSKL
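Biochemical qHTS of compounds, final roughly 60 µM downward over six points, against 10 nM purified firefly luciferase using Km concentrations of substrates (10 uM D-luciferin, 10 uM ATP) in Tris acetate pH 7.5 buffer; luminescence output.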
NPC1 prom act: activators of NPC1 promoter | Potency, µM (series often up to 9.22 µM), without a hit: top-dose activation, actives largely listed as activators | AID 485313 | Huh7 NPC1 promoter luciferase reporter, 24 h | actives 2.4% (n = 320,000); note: % of control where 0% means no effect; nearly all actives have a fitted effect of over 60% in size
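Stably transfected Huh7 (NPC1 promoter→luciferase), 1500 cells/well in Opti-MEM + 10% FBS, 2 h settle, then compound 24 h at 37 °C. Luminescence after 10 min with Amplite reagent.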
SMN2 splice enh: enhancers of SMN2 splice variant expression | HEK293 SMN2-luciferase splicing reporter, luminescence, 30-36 h | Potency, µM (top dose mostly 46.1 µM), for the others: at the highest dose activity change, positive = activation, actives largely listed as activators | actives 2.8% (n = 210,000) | AID 1458; note: % of control where 0% means no effect; nearly all actives have a fitted effect of over 55% in size
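HEK293 cells carry an SMN2 […]–luciferase reporter in which exon 7 inclusion puts luciferase in frame. Cells were plated 10-12 h before compound addition, then incubated 30-36 h at 37C. ONE-Glo luminescence was read; sodium butyrate at 4.5 mM final served as control.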
Rab9 promoter act: activators of Rab9 promoter. Huh7 Rab9 promoter-luciferase reporter, luminescence, 24 h. Potency, µM (titrated, usually from 9.22 µM), for inactives: top-dose activation, negative = inhibition, actives largely listed as activators. actives 2.8% (n = 320,000); note: % of control where 0% means no effect; nearly all actives have a fitted effect of over 60% in size
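Huh7 reporter line, Rab9 promoter upstream of luciferase. Compound exposure 24 h at 37 °C in reduced-serum medium with 10% FBS. Read-out: luminescence.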
ELG1 genotox: induces genotoxicity in HEK293T cells with luciferase-tagged ELG1; HEK293T ELG1-luciferase reporter, luminescence, 16 h; Potency, µM (titrated, usually from 46 µM), without a hit: top-dose activity change, positive = activation, usual class: activators; actives 1.3% (n = 330,000); AID 504466; note: % of control where 0% means no effect; nearly all actives have a fitted effect of over 60% in size
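Reporter readout depends on ELG1 protein level, which increases with genetic stress. After 16 hr compound exposure at 37 °C, luciferase activity was quantified using ONE-Glo.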
An asterisk follows results filed as active; ? = inconclusive; . = no result shown; [ ] = remark or other dose. Sampled rows, rich in hits. Any-hit rate of the full collection: about 9.3%. Calls come from the whole dose curve; as a rule, active = well fitted curve in the direction sought with a large enough effect; inconclusive = small, poorly fitted or top-dose-only effect, or another doubt; inactive = no such curve, though single readings can be large; an effect the other way counts as inactive or inconclusive. Potency is the fitted concentration of half-maximal effect.

SMILES	ELG1 DNA repair	FLuc modulator	NPC1 prom act	SMN2 splice enh	Rab9 promoter act	ELG1 genotox
O=c1n(Cc2ccc(F)cc2)nc2n1-c1cc(Cl)ccc1OC2	.	0%	.	-5%	.	.
O=C(Oc1ccc(-c2cnc3ccccc3n2)cc1)c1ccc(Cl)c([N+](=O)[O-])c1	?	?	12%	?	3%	8.2µM*
COC(=O)c1ccc(NC(=O)CSc2ccccc2)cc1	?	27µM*	19%	17%	?	?
CCOC(=O)C1CCN(C(=O)CSCc2nc(-c3ccc(OCC)cc3)oc2C)CC1	-28%	?	-3%	-79%	-11%	21µM*
Cc1ccc(N(CC(=O)Nc2ccccc2C(=O)NCc2ccco2)S(=O)(=O)c2ccccc2)cc1C	?	3%	0%	15%	5%	-11%
Cc1ccc(C)c(S(=O)(=O)N2CCCC2CNC(=O)C(=O)NCc2ccccc2C)c1 (stereo unspecified)	15µM*	3%	0%	.	-2%	-14%
CC(C)CCN(C(=O)c1csnn1)C(C(=O)NC1CCCC1)c1ccc(F)cc1 (stereo unspecified)	-10%	19µM*	7%	.	-3%	1%
O=C1OC[C@@H]2CCCN2C(=O)[C@@H](CC(=O)N(CCO)Cc2ccccc2)C/C=C\C[C@H]1Cc1ccc(F)cc1	?	.	.	.	.	-3%
NNC(=S)Nc1ccc(OC(F)(F)F)cc1	?	-6%	-1%	.	2%	-5%
CNC(=O)c1csc(-c2ccc(C)cc2)n1	?	17µM*	?	25%	?	?
Cc1ccc(C)c(NC(=O)N2CCN(C)c3ncccc32)c1	.	-1%	.	-5%	.	.
O=C(NCCS(=O)(=O)N1CCN(c2ccccc2F)CC1)c1ccc(Cl)cc1	-10%	7%	1%	.	-3%	-6%
COc1ccc(/C(C)=N/Nc2ccccc2Cl)c(O)c1	?	11µM*	0%	.	0%	?
O=C(c1cccc(Oc2ccc([N+](=O)[O-])cc2Cl)c1)N1CCCCC1	23µM*	1%	-5%	-16%	-2%	-1%
COC(=O)c1cc(C)sc1NC(=O)CN1CCN(C(=O)c2ccco2)CC1	21µM*	0%	0%	.	7%	-7%
CC(C)C[C@@H](CC(=O)N[C@@H](CCC(=O)O)CC(=O)O)NC(=O)[C@@H]1CNCC[C@H]1NC(=O)C[C@H](CCCN)NC(=O)C[C@H](Cc1c[nH]c2ccccc12)NC(=O)[C@@H]1CNCC[C@H]1N	.	.	.	10%	.	.
CCOC(=O)C1=NN(c2ccc(Cl)cc2)C(=O)C1	?	9.5µM*	?	.	?	?
CCC1CCCCN1CCCNC(=O)CN1C(=O)CSc2ccc(S(=O)(=O)N3CCC(C)CC3)cc21 (stereo unspecified)	6%	0%	0%	.	5%	0%
Cc1cnc(C(=O)Nc2ccc(F)cc2)cn1	?	24µM*	2.5µM*	13µM*	?	?
CN(Cc1cccc2cnccc12)C(=O)c1cc(COc2ccc(F)cc2Cl)on1	21µM*	?	-3%	.	3%	-4%
c1cc2c(cc1-n1cnnn1)OCO2	0%	-3%	2%	17%	7%	0%
Cn1c(/C(C#N)=C/c2cccc(O)c2)nc2ccccc21	?	13µM*	28%	?	?	?
CNc1ccccc1C(=O)OCC(=O)c1ccccc1	?	7.6µM*	9%	?	16%	17%
Cc1cc(C)n(-c2ccc(C(=O)Nc3ccccn3)cc2)n1	?	6µM*	0.89µM*	1.6µM*	0.5µM*	?
CC(c1ccco1)N(C(=O)c1ccccc1NS(=O)(=O)c1ccc(Cl)cc1)c1ccccn1 (stereo unspecified)	-5%	-1%	3%	2%	1%	-1%
SMILES	ELG1 DNA repair	FLuc modulator	NPC1 prom act	SMN2 splice enh	Rab9 promoter act	ELG1 genotox
Cc1cc2ccccc2nc1SCC(=O)N1CCCC1	0%	4%	-5%	-15%	-2%	-1%
CC(C)(C)OC(=O)N1CCCC(C(=O)Nc2cccc(C(=O)N3CCCC3)c2)C1 (stereo unspecified)	?	.	.	.	.	1%
Cc1cccc2c(N=Nc3ccccc3)c(O)[nH]c12	?	1.5µM*	1.4µM*	.	2µM*	5.2µM*
Cc1[nH]c2ccccc2c1SCc1nnc(SCc2ccccc2)n1C	-20%	7%	3%	.	-1%	-9%
CC(=O)Nc1ccc2nc(NC(=O)c3ccc([N+](=O)[O-])o3)sc2c1	21µM*	21µM*	12%	.	16%	-13%
CCCCN1C(=O)C(=O)N(CC(=O)Nc2cc(S(=O)(=O)N(C)C)ccc2C)C1=O	-2%	1%	-1%	.	1%	1%
O=C(NCCCSc1ccccc1)c1cccnc1	-16%	-13%	3%	.	14%	5%
CN(Cc1c(C(=O)N/N=C/c2cccc(O)c2)nnn1-c1nonc1N)C1CCCCC1	?	3%	-1%	.	2%	-9%
COC(=O)c1nn(-c2ccc(-c3ccccc3)cc2)cc1O	?	0.34µM*	?	?	?	13%
Clc1ccc(/C=N/Nc2ncnc3nc[nH]c23)cc1	?	17µM*	?	.	?	16µM*
COc1cc(C(=O)Nc2nc3ccccc3[nH]2)ccc1OC(F)F	?	11µM*	1.4µM*	.	2.8µM*	?
CCOc1ccc(CN(C)C(=O)c2cccnc2SC)cc1OC	2%	-1%	-3%	-11%	-4%	-3%
CCOC(=O)c1cc(-c2nnc(-c3ccc(Oc4ccccc4)cc3)o2)c(C)nc1C	23µM*	-11%	-1%	-32%	-3%	-11%
Cc1ccc(C2C3=C(CC(C)(C)CC3=O)N(CCN3CCOCC3)C3=C2C(=O)CC(C)(C)C3)cc1	-1%	-9%	-3%	-8%	3.5µM*	-2%
COc1cc(C)c(NC(=S)Nc2ccc(C)c(Cl)c2)cc1OC	0%	5%	-2%	-13%	0%	-1%
O=C1CCC2S/C(=C/Nc3ccc(C(F)(F)F)cc3)C(=O)N12 (stereo unspecified)	?	15µM*	-30%	-80%	-38%	-13%
O=S1(=O)N=C(Nc2nc3c(s2)CCCC3)c2ccccc21	?	0.85µM*	2.5µM*	4µM*	1.4µM*	?
Cc1cccc2sc(NC(=O)CSc3cn[nH]n3)nc12	-3%	-15%	-3%	.	1%	0%
C=CCn1c(SCC(=O)Nc2ccc(NC(=O)c3ccco3)c(OC)c2)nnc1-c1ccncc1	-8%	-3%	1%	-2%	2%	5%
CC(C)(C)N(Cc1ccccc1)C(=O)COC(=O)c1ccc([N+](=O)[O-])o1	1%	4%	0%	.	-4%	1%
CCOc1ccc(-c2nc(CSCC(=O)NCC3CCCO3)c(C)o2)cc1 (stereo unspecified)	23%	17µM*	0%	.	3%	0%[9.26 µM]
